# Results reported in PubChem BioAssay.
# Active and inactive are the calls of the source.
# Assay: probe aXIP binding to arrayed compounds – biochemical, NeuroSMM set, 635/667 nm fluorescence, primary screen (AID 1119);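 note: probe is the protein aXip251-270 applied at 1 µg/mL to compound-printed slides; binding of probe to printed compounds measured as 667 nm fluorescence plus signal to noise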
# Settings: small-molecule microarray, higher = more signal, called active from +8 up or from −8 down
row,SMILES,composite Z-score
1,C=C(COC)/C(=C/C[C@H](OC(C)=O)c1ccc(CO)o1)c1cc(C(=O)OC)ccc1OC,0.482 (inactive)
2,O=C(NCCN1CCOCC1)C1N=C(c2ccc(OCCCO)cc2)N(c2ccccc2)O1 (stereo not given),0.267 (inactive)
3,COCCOC(=O)N1C(=O)[C@@]2(c3cc(C#CCCO)ccc31)[C@H](C(=O)N1CCCCCCC1)[C@H]1C(=O)O[C@H](c3ccccc3)[C@H](c3ccccc3)N1[C@@H]2c1ccc(OCCO)cc1,1.91 (inactive)
4,COc1cc(Br)cc(C(O)C2C=CC3C(=O)N(C)C(=O)C3N2N2CCCCC2)c1OC (stereo not given),1.94 (inactive)
5,C=C(C)[C@@H]1CC=C(C(O)C2C=CC3C(=O)N(C)C(=O)C3N2Nc2ccccc2)CC1 (stereo not given in full),0.0898 (inactive)
6,O=C(N1CCCCC1)[C@]1(Cc2ccccc2)N=C(c2ccc(OCCCO)cc2)O[C@@H]1c1ccccc1,-0.425 (inactive)
7,CC(C)c1ccc(NN2C(C(O)c3ccc(B(O)O)cc3)C=CC3C(=O)N(c4ccccc4)C(=O)C32)cc1 (stereo not given),-0.852 (inactive)
8,C=CCNC(=O)[C@@H]1[C@H]2C(=O)O[C@H](c3ccccc3)[C@H](c3ccccc3)N2[C@H](c2ccccc2OCCO)[C@@]12C(=O)N(C(=O)OCCOC)c1ccccc12,0.318 (inactive)
9,CC(C)C(O)C1C=CC2C(=O)N(c3ccccc3)C(=O)C2N1Nc1ccc([N+](=O)[O-])cc1 (stereo not given),2.65 (inactive)
10,COC(=O)[C@@]1(Cc2ccc(OC)cc2)[C@@H]2C(=CC(=O)[C@H]2CC(=O)C(=O)N2CCCC2)CN1C(=O)c1ccccc1,-0.0056 (inactive)
11,COC(=O)[C@@]1(Cc2ccc(OC)cc2)[C@H]2c3cc(C(=O)N(C)C)n(Cc4ccc(S(C)(=O)=O)cc4)c3C[C@H]2CN1C(=O)c1ccccc1,-0.357 (inactive)
12,COCCOC(=O)N1C(=O)[C@@]2(c3cc(C#CC4(O)CCCCCC4)ccc31)[C@H](c1ccc(OCCO)cc1)N1[C@H](c3ccccc3)[C@H](c3ccccc3)OC(=O)[C@H]1[C@@H]2C(=O)N1CCN(c2ncccn2)CC1,-0.232 (inactive)
13,COc1ccc(C#Cc2ccc3c(c2)[C@]2(C(=O)N3)[C@H](C(=O)Nc3nc4ccccc4s3)[C@H]3C(=O)O[C@H](c4ccccc4)[C@H](c4ccccc4)N3[C@@H]2c2ccc(O)cc2)cc1,0.257 (inactive)
14,OCCCC1=CC(c2cccs2)N(Cc2cc3c(cc2Br)OCO3)CC1 (stereo not given),0.027 (inactive)
15,CCN(CC)c1ccc(N2CC=CC34O[C@@H]5C=CCCOC(=O)C5[C@H]3C(=O)N(CCCCCCO)[C@@H]4C2=O)cc1 (stereo not given in full),0.469 (inactive)
16,CCCCCN1CC=CC23O[C@@H]4/C=C\CCC(C)OC(=O)C4[C@H]2C(=O)N(C(C)CO)[C@@H]3C1=O (stereo not given in full),-0.275 (inactive)
17,CC(C)OC(=O)C=C1C[C@@H](c2ccccn2)O[C@@H](c2ccccn2)O1,0.92 (inactive)
18,C=CCOC(=O)[C@H]1[C@@H]2C(=O)O[C@@H](c3ccccc3)[C@@H](c3ccccc3)N2[C@@H](c2ccc(OCCOC(=O)[C@@H]3C[C@@H]4C(=O)N[C@@H](CCCCNC(C)=O)C(=O)N4[C@@H]3c3ccc(O)cc3)cc2)[C@]12C(=O)Nc1ccccc12,0.282 (inactive)

row,SMILES,composite Z-score
1,Cc1nc2cc(Br)ccc2c(=O)o1,0.239 (inactive)
2,C=CCOC(=O)[C@H]1[C@@H]2C(=O)O[C@@H](c3ccccc3)[C@@H](c3ccccc3)N2[C@@H](c2ccc(OCCOC(=O)[C@H]3C[C@H]4C(=O)N[C@@H](CCCCNC(C)=O)C(=O)N4[C@H]3c3ccc(O)cc3)cc2)[C@]12C(=O)Nc1ccc(I)cc12,0.745 (inactive)
3,C=C[C@@H](COC(=O)OC(C)(C)C)N(Cc1ccc(OC)cc1)S(=O)(=O)c1ccc(Br)cc1,0.342 (inactive)
4,COc1ccc([Si](C)(C)[C@H]2[C@H](CCO)O[C@@]3(C(=O)N(Cc4ccc(N(C=O)c5ccccc5)cc4)c4ccccc43)[C@@H]2C)cc1,-0.12 (inactive)
5,COCCOC(=O)N1C(=O)[C@@]2(c3cc(C#Cc4ccc(OC)cc4)ccc31)[C@H](c1ccc(OCCO)cc1)N1[C@H](c3ccccc3)[C@H](c3ccccc3)OC(=O)[C@H]1[C@@H]2C(=O)N1CCN(c2ncccn2)CC1,-0.799 (inactive)
6,COc1ccc(C#Cc2ccc3c(c2)[C@]2(C(=O)N3)[C@H](c3ccccc3OCCO)N3[C@H](c4ccccc4)[C@H](c4ccccc4)OC(=O)[C@H]3[C@@H]2C(=O)Nc2nc3ccccc3s2)cc1,0.317 (inactive)
7,CCCC[C@@H]1C[C@H]1[C@@H](NC(=O)C(C)(C)C)c1ccc(C(F)(F)F)cc1,-0.414 (inactive)
8,COC(=O)C(CC#Cc1ccc2c(c1)[C@]1(C(=O)N2)[C@H](c2ccc(OCCO)cc2)N2[C@H](c3ccccc3)[C@H](c3ccccc3)OC(=O)[C@H]2[C@@H]1C(=O)Nc1nc2ccccc2s1)C(=O)OC,-0.0045 (inactive)
9,COc1ccc(CCNC(=O)[C@@]2(Sc3ccc(C)cc3)CC(=O)N(C(C)C)[C@@H]2c2ccc(CO)cc2I)cc1,-0.174 (inactive)
10,COC(=O)[C@@]1(Cc2ccc(F)cc2)[C@H]2c3cc(C(=O)N4CCCC4)n(Cc4ccc(S(C)(=O)=O)cc4)c3C[C@H]2CN1C(=O)c1ccccc1,1 (inactive)
11,O=C1c2ccccc2[C@](Cc2ccccc2I)(C(=O)NCCN2CCOCC2)[C@H](c2ccc(CO)cc2)N1C1CCCCC1,0.424 (inactive)
12,COC(=O)[C@@]1(CCS(=O)(=O)c2ccccc2)N=C(c2ccc(OCCCO)cc2)O[C@H]1c1ccccc1CN=[N+]=[N-],0.559 (inactive)
13,COCCOC(=O)N1C(=O)[C@@]2(c3cc(C#CCNC(N)=O)ccc31)[C@H](C(=O)Nc1nc3ccccc3s1)[C@H]1C(=O)O[C@H](c3ccccc3)[C@H](c3ccccc3)N1[C@@H]2c1ccc(OCCO)cc1,-0.335 (inactive)
14,CC(C)NC(=O)[C@@H]1c2ccccc2C(=O)N(C2Cc3ccccc3C2)[C@H]1c1ccc(CO)cc1,0.392 (inactive)
15,CC(C)=CCCC(C)=CC(O)C1C=CC2C(=O)N(C)C(=O)C2N1Nc1ccccc1 (stereo not given),-0.305 (inactive)
16,[N-]=[N+]=NCc1ccccc1C[C@]1(C(=O)N2CCCCC2)N=C(c2ccc(OCCCO)cc2)O[C@H]1c1ccccc1N=[N+]=[N-],-0.602 (inactive)
17,CCOC(=O)C[C@H]1[C@H](OC(=O)c2ccc(C(=O)c3ccccc3)cc2)[C@@H](NC(=O)CC(C)C)c2cc(OCCCO)ccc2N1C(=O)c1ccc2ccccc2n1,-0.86 (inactive)
